Bioassay records from PubChem BioAssay.
Methyltransferases: Primary Screen for Target Class Profiling of Small Molecule Inhibitors of Methyltransferases; purified enzyme, MTase-Glo SAH luminescence; hits give low values; calls only at 40 µM; 25,000 tested, 3.9% active; AID 1745853, 2022; call rule not given here
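Each enzyme was reacted with SAM and its substrate, with compounds tested once at 40 uM; SAH formed was read by MTase-Glo luminescence.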
Each line names hits and unclear results; the compound was inactive in the other large screens; ! = repeats disagree. This is one part of a sample in which hits are shown more often than they occur.

CCC(C)NC(=O)c1ccc2c(=O)n(C(C)C)c3nn(CC(=O)Nc4cccc(F)c4)c(=O)n3c2c1 (stereo unspecified)	none
Cc1ccccc1CNC(=O)C1(C)Cc2ccccc2C(=O)N1Cc1cccc(F)c1 (stereo unspecified)	none
CCOC(=O)c1cc2n(n1)CC(C)(C(=O)NCCCOC)N(c1ccc(C)cc1C)C2=O (stereo unspecified)	none
COc1ccc(OC)c(CCNC(=O)CCc2nnc3n(Cc4ccc(F)cc4)c(=O)c4ccccc4n23)c1	none
O=C(CC1CCCC1)N1CCCC(c2nn[nH]n2)C1 (stereo unspecified)	none
COc1cccc(N2C(=O)c3cc(-c4cccs4)nn3CC2(C)C(=O)NC2CCCCCC2)c1 (stereo unspecified)	none
CC(C)=CCC1(CO)CCCN(Cc2csc(C)n2)C1 (stereo unspecified)	none
O=C(COC(=O)C(Cc1c[nH]c2ccccc12)NC(=O)c1ccco1)c1ccccc1 (stereo unspecified)	none
Cc1ccc([N+](=O)[O-])cc1S(=O)(=O)N(C)/N=C/c1cnc2ccc(Br)cn12	Methyltransferases active
Cc1ccccc1-n1cc(CNC(=O)C(c2cccc(F)c2)N(C)C)cn1 (stereo unspecified)	none
O=C1c2ccc(Nc3ccc(F)cc3F)cc2CCc2ccc(OCC(O)CO)cc21 (stereo unspecified)	none
CC1CCC(NC(=O)C2(C)Cn3c(nc4ccccc43)C(=O)N2Cc2cccs2)CC1 (stereo unspecified)	none
O=c1[nH]c2ccc(S(=O)(=O)NCCO)cc2[nH]1	none
C#Cc1cccc(Nc2nc3cc(C(=O)O)ccc3c3cncnc23)c1	none
CNC1CCC(N(Cc2cccc(-c3ccncc3)c2)C(=O)c2sc3c(F)ccc(F)c3c2Cl)CC1 (stereo unspecified)	Methyltransferases active!
Cc1ccc(-c2cc3c(ccn3C)c(C(=O)NCc3cccnc3)n2)cn1	none
CCOCCCNC(=O)c1cc2c(=O)[nH]c(-c3ccccc3)cn2n1	none
O=C(O)/C=C/c1ccc(-c2ccc(O)c(C34CC5CC(CC(C5)C3)C4)c2)cc1	Methyltransferases active
CCCN1C(=O)c2c(C(=O)NCCC(C)C)ncn2CC1(C)C(=O)NCCC(C)C (stereo unspecified)	none
COCCN1CC2(CCCN(C(=O)CNC(N)=O)C2)CCC1=O (stereo unspecified)	none
CC(C)(O)C1CC=C(C(=O)OC[C@H]2O[C@@H](OC(=O)C3=CCC(C(C)(C)O)CC3)[C@H](O)[C@@H](O)[C@@H]2O)CC1 (stereo partly specified)	Methyltransferases active
CC(C)c1cc(CNc2nc(Nc3cc(C4CC4)[nH]n3)cc(N3CCN(C)CC3)n2)on1	Methyltransferases active
COc1ccc(-c2nc3c(c(=O)[nH]2)CCN(C(=O)c2ccccc2)C3)cc1	none
COc1ccc(N2C(=O)c3c(NC(C)=O)c4cc(F)ccc4n3CC2(C)C(=O)NC2CCCC2)cc1 (stereo unspecified)	none
CCN(CC)C(=O)c1ccc(Nc2nc(OCC3CCCCC3)c3[nH]cnc3n2)cc1	Methyltransferases active
C[C@H](Oc1cc(-c2cnn(C3CCNCC3)c2)cnc1N)c1c(Cl)ccc(F)c1Cl	Methyltransferases active
CC1(C(=O)NC2CCCCCCC2)Cn2c(cc3sccc32)C(=O)N1Cc1cccc(F)c1 (stereo unspecified)	none
CNC(=O)N1CCC(C2CCN(C(=O)CCc3ccccc3OC)C2)CC1 (stereo unspecified)	none
CC(=O)N1CCn2c(nnc2C2CCCN2Cc2ccc(F)cc2F)C1 (stereo unspecified)	none
O=C(O)/C=C/c1ccc(O)c(O)c1	none
NC(=O)[C@@H]1CCCN1C(=O)c1ccc2oc(-c3cccc(F)c3)nc2c1	none
C=C(C)C(C)C1OC23CC4(CO2)C(CCC2C5(C)CCC(OC6OCC(O)C(OC7OC(CO)C(O)C(OC8OCC(O)C(O)C8O)C7O)C6OC6OC(CO)C(O)C6O)C(C)(C)C5CCC24C)C3C(C)(O)C1OC(C)=O (stereo unspecified)	none
CC1(c2noc(-c3cccnc3)n2)CCN(C(=O)CCC(=O)N2CC(=O)Nc3ccccc32)CC1	none
C=CCc1cccc(C=NNC(=O)CN2CCN(Cc3ccccc3)CC2)c1O	none
C[C@]12C=CC(=O)C=C1CC[C@@H]1[C@@H]2[C@@H](O)C[C@@]2(C)[C@H]1CC[C@]2(O)C(=O)COC(=O)CCC(=O)O	none
CC(C)OCCCNC(=O)c1ccc2c(=O)[nH]c3c(C(=O)NC4CCCC4)sc(=S)n3c2c1	none
CC1(C)C2CCC1(C)C(OC(=O)C(O)(CC(=O)O)CC(=O)O)C2 (stereo unspecified)	Methyltransferases active
O=C(CCc1nnc2n(Cc3ccc(F)cc3)c(=O)c3ccccc3n12)Nc1ccccc1	none
CCCN1C(=O)c2c(C(=O)N3CCN(c4ccccc4)CC3)ncn2CC1(C)C(=O)NCc1ccc(F)cc1 (stereo unspecified)	none
COC(=O)c1cc2n(n1)CC(C)(C(=O)NC1CCCCC1)N(c1ccc(F)cc1)C2=O (stereo unspecified)	none
CC(C)S(=O)(=O)N1CCC2(CC1)CC1C(=O)NCCN1C2 (stereo unspecified)	none
Cc1cccc(C(=O)N2CCC(c3noc(CO)n3)C2)c1 (stereo unspecified)	none
NC[C@H]1O[C@@H](n2cnc3c(N)ncnc32)[C@H](O)[C@@H]1O	Methyltransferases active
CCCCCCCCCC(=O)N[C@@H](Cc1c[nH]c2ccccc12)C(=O)N[C@H](CC(N)=O)C(=O)N[C@@H](CC(=O)O)C(=O)N[C@@H]1C(=O)NCC(=O)N[C@@H](CCCN)C(=O)N[C@@H](CC(=O)O)C(=O)N[C@H](C)C(=O)N[C@@H](CC(=O)O)C(=O)NCC(=O)N[C@H](CO)C(=O)N[C@@H]([C@@H](C)CC(=O)O)C(=O)N[C@@H](CC(=O)c2ccccc2N)C(=O)O[C@@H]1C	none
NC1(c2ccc(-c3nc4ccn5c(=O)[nH]nc5c4cc3-c3ccccc3)cc2)CCC1	Methyltransferases active
Cc1cnc(-c2cccnc2)n1CC1CCN(S(=O)(=O)c2ccccc2)CC1	none
Fc1ccccc1CN1CCNc2cnc(OCc3cccnc3)cc2C1	none
COC(=O)C1=COC(OC2OC(CO)C(O)C(O)C2O)C2C(C)C(OC(=O)/C=C/c3ccc(O)cc3)C(O)C12 (stereo unspecified)	none
COCCN1CC2(CCOC2)N(C2CCN(C(=O)c3ccc(OC)cc3)CC2)C1=O (stereo unspecified)	none
O=C1c2ccccc2-c2nc3nnnn3nc21 (tested in a mixture with another compound)	Methyltransferases active
Cc1ccccc1CN1C(=O)c2ccc(-c3ccccc3)n2CC1(C)C(=O)NC1CCCC1 (stereo unspecified)	none
Cc1cc(F)ccc1-c1[nH]nc2ncc(-c3ccnn3C)nc12	none
CCOc1ccc(CN2C(=O)c3cc(-c4ccccc4)nn3CC2(C)C(=O)NCc2ccccc2)cc1 (stereo unspecified)	none
Cc1ccc([C@H]2C[C@@H](O)[C@@H](O)[C@@H]2NS(C)(=O)=O)cc1	none
COc1ccc(C(=O)NCCn2c(C)cnc2-c2ccccc2)cn1	none
Cc1cc(Nc2nc(-c3ccccc3)nc3ccccc23)n[nH]1	none
O=C1c2ccccc2C(=O)c2c(NCCc3ccc(O)cc3)ccc(NCCc3ccc(O)cc3)c21	Methyltransferases active
COc1ccc(OCC(=O)N2CCN(c3cc(-c4ccccc4)[nH]n3)CC2)cc1	none
O=C(N[C@H]1CO[C@H]2[C@@H]1OC[C@@H]2n1nnnc1Oc1ccc(-n2ccnc2)cc1)c1ccccc1	none
CNC1CCC(N(Cc2cccc(-c3ccncc3)c2)C(=O)c2sc3ccccc3c2Cl)CC1 (stereo unspecified)	Methyltransferases active
O=C(c1ccccn1)N1CCC2(CNc3ccccc3[S+](=O)([O-])N2)C1 (stereo unspecified)	none
CCCC[C@@]1(C2CCCC2)Cc2cc(OCC(=O)O)c(Cl)c(Cl)c2C1=O	Methyltransferases active
Fc1ccc2nc(CO[C@H]3CN(C4CCC4)C[C@H]3F)[nH]c2c1	none
O=C(O)c1ccc(CN2CCC[C@H]2c2nc(-c3ccc(OC4CCCCC4)nc3)no2)cc1	none
O=C(N[C@H]1CO[C@H]2[C@@H]1OC[C@@H]2Nc1nccc(-c2ccco2)n1)c1ccco1	none
Cn1cc(CN2CCOc3cc([S+](=O)([O-])Nc4ccccc4)ccc3C2)cn1	none
c1ccc(C(NCc2cccnc2)(c2ccccc2)c2ccccc2)cc1	none
